Test results published in PubChem BioAssay (Tox21).
Records with an inconclusive call do not appear. Calls of active or inactive are those of the source. Unless noted, the call rests on the fitted dose curve; in most records, active means well fitted curve in the direction sought with a large enough effect in the repeat runs; inconclusive means weak or mixed curves; inactive means no such curve, though single readings can be large; an effect the other way counts as inactive or inconclusive.

Tests used:
[1] = qHTS assay to identify small molecule antagonists of the estrogen related receptor (ERR) signaling pathway from Tox21 library - cell viability counter screen (AID 1224834); further: nearly all actives have a fitted effect of over 30% in size
Procedure, shortened: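 Counter screen run in ERR cells (2,000 cells/well): cells pre-incubated 6 h, then treated with compounds for 17.5 h at 37 C. Fluorescence was read 30 min after CellTiter-Fluor addition.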

[2] = target: Luciferin 4-monooxygenase (Photinus pyralis) (UniProt P08659); assay: qHTS assay to identify small molecule inhibitors of firefly luciferase (AID 1224835); further: nearly all actives have a fitted effect of over 25% in size
Procedure, shortened: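 Biochemical qHTS: compounds run as interplate titrations against purified firefly enzyme, with D-luciferin and ATP each at its KM concentration. Light output recorded by CCD imaging.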

[3] = qHTS assay to identify small molecule agonists of the constitutive androstane receptor (CAR) signaling pathway - cell viability counter screen (AID 1224836); further: nearly all actives have a fitted effect of over 45% in size
Procedure, shortened: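 Cells were seeded and incubated 4 hrs. Compounds were added across 15 concentrations together with PK11195 at 0.75 uM final. Plates were incubated 23 hrs at 37 C. CellTiter-Fluor was added and fluorescence measured.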

[4] = qHTS assay to identify small molecule antagonists of the constitutive androstane receptor (CAR) signaling pathway - cell viability counter screen (AID 1224837); further: nearly all actives have a fitted effect of over 45% in size
Procedure, shortened: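 CITCO at 50 nM final was added alongside compounds (15 concentrations) to double-stable hCAR/CYP2B6-2.2kb HepG2 cells. Following 23 hr at 37 C, cell viability was quantified by CellTiter-Fluor fluorescence intensity.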

[5] = qHTS assay to identify small molecule antagonists of the estrogen related receptor signaling pathway with the pleiotropic PPARgamma coactivator (PGC) from Tox21 10K library - cell viability counter screen (AID 1224840; active means well fitted cell-killing curve with a large enough effect in the repeat runs, not every such curve was filed as active; further: nearly all actives have a fitted effect of over 40% in size)
Procedure, shortened: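 Readout: fluorescence intensity from CellTiter-Fluor after 30 min at 37 C/5% CO2. Preceded by 17.5 h treatment of PGC/ERR cells with DMSO-dissolved compounds, added 6 h post-seeding.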

[6] = target: Thyrotropin receptor (Homo sapiens) (UniProt P16473); assay: qHTS assay to identify small molecule agonists of the thyroid stimulating hormone receptor (TSHR) signaling pathway (AID 1224843; calls by dose curve; further: nearly all actives have a fitted effect of over 45% in size)
Procedure, shortened: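 HEK293/TSHR, 800 cells/well; cpd 30 min RT; add cAMP-d2 + anti-cAMP-cryptate, 1 h RT; fluorescence read on plate reader. 15-pt titration, n=3.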

[7] = qHTS assay to identify small molecule agonists of H2AX (AID 1224845; active means well fitted activation curve with a large enough effect in the signal ratio in the repeat runs, not every such curve was filed as active; the % refers to the signal ratio)
Procedure, shortened: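 Wild-type CHO-K1 cells, plated overnight, exposed 3hr at 37C to 15 concentrations (0.76% DMSO final). Lysed, then HTRF anti-pH2AX (S139) cryptate and anti-H2AX-d2 antibodies, 24 hr room temperature; 665/620 nm emission read.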

[8] = qHTS assay to identify small molecule agonists of the hypoxia (HIF-1) signaling pathway (AID 1224846; active means well fitted activation curve with a large enough effect in the signal ratio in the repeat runs, not every such curve was filed as active; the % refers to the signal ratio)
Procedure, shortened: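 ME-180 HRE-bla reporter cells; compounds in DMSO, 17 h at 37C; read-out beta-lactamase via CCF4-AM FRET.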

[9] = qHTS assay to identify small molecule agonists of H2AX - cell viability counter screen (AID 1224847; calls by dose curve; further: top concentration of the series differs between compounds; nearly all actives have a fitted effect of over 30% in size)
Procedure, shortened: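 Cytotoxicity counter screen in wild-type CHO-K1 cells: a 3 hr compound treatment at 37C across 15 concentrations, followed by CellTiter-Glo luminescence to gauge viable cells.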

[10] = qHTS RealTime-Glo MT Cell Viability Assay in HepG2 cells - 24 hour (AID 1224867); further: nearly all actives have a fitted effect of over 50% in size
Procedure, shortened: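 HepG2 cells (600/well) were dispensed with RealTime-Glo reagents, incubated 5 h at 37 °C, then treated with compounds in DMSO for up to 40 h. Nonlytic NanoLuc luminescence reflecting viable cells was read at each stated time point.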

[11] = qHTS RealTime-Glo MT Cell Viability Assay in HEK293 cells - 32 hour (AID 1224868); further: top concentration of the series differs between compounds; nearly all actives have a fitted effect of over 50% in size
Procedure, shortened: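 HEK293 cells seeded with NanoLuc/prosubstrate reagent, rested 5 h at 37 C, then dosed and kept at 37 C up to 40 h. Nonlytic real-time luminescence from viable cells read at 0, 8, 16, 24, 32 and 40 h.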

[12] = A CellTox Green Cytotoxicity Assay to monitor cytotoxicity in HEK293 cells - 0 hour (AID 1224869); further: nearly all actives have a fitted effect of over 50% in size
Procedure, shortened: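 Real-time, in one plate: 600 HEK293 cells/well with dead-cell DNA dye, pinned compound after 5 h, 37 C incubation over 40 h; viable cells give no appreciable fluorescence.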

[13] = qHTS RealTime-Glo MT Cell Viability Assay in HepG2 cells - 40 hour (AID 1224870); further: nearly all actives have a fitted effect of over 50% in size
Procedure, shortened: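 HepG2 cells (600/well) mixed with RealTime-Glo MT reagent, settled 5 h at 37 C/5% CO2 before compound addition. Nonlytic NanoLuc luminescence from viable-cell prosubstrate reduction read repeatedly during 40 h treatment at 37 C.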

[14] = qHTS assay to identify small molecule agonists of the hypoxia (HIF-1) signaling pathway - cell viability counter screen (AID 1224844; calls by dose curve; further: nearly all actives have a fitted effect of over 50% in size)
Procedure, shortened: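 In this counter screen, HRE-bla ME-180 cell viability after 17 hrs of compound exposure at 37C was read by CellTiter-Glo luminescence, multiplexed with the beta-lactamase reporter measurement.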

[15] = qHTS assay to identify small molecule antagonists of the estrogen related receptor signaling pathway with the pleiotropic PPARgamma coactivator (PGC) from Tox21 10K library (AID 1224841; call rule not given here)
Procedure, shortened: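 One-Glo luminescence, measured after half an hour at room temperature, quantified reporter output of PGC/ERR cells. These had been plated at 2,000 per well, incubated 6 h, dosed with compounds in DMSO, then kept 18 h at 37 C.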

[16] = qHTS assay to identify small molecule agonists of the estrogen related receptor signaling pathway with the pleiotropic PPARgamma coactivator (PGC) from Tox21 10K library (AID 1224842); further: nearly all actives have a fitted effect of over 15% in size
Procedure, shortened: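 PGC/ERR reporter cell line, 2,000 cells per well, incubated 6 h at 37 C before 23 nL compound in DMSO was added. After 18 h at 37 C, One-Glo luminescence read following 30 min at room temperature.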

[17] = qHTS assay to identify small molecule antagonists of the estrogen related receptor (ERR) signaling pathway from Tox21 library (AID 1224848); further: nearly all actives have a fitted effect of over 50% in size
Procedure, shortened: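 Compounds dissolved in DMSO are pin-transferred onto ERR reporter cells (2,000 per well) that have settled for 6 h at 37 C. Plates then incubate 18 h at 37 C before ONE-Glo luciferase reagent and a luminescence read 30 min later.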

[18] = qHTS assay to identify small molecule agonists of the estrogen related receptor (ERR) signaling pathway from Tox21 library (AID 1224849; calls by dose curve; further: nearly all actives have a fitted effect of over 15% in size); conditions: ERR reporter cell line, ONE-Glo luciferase, 18 h; at 92.4 µM (top of the series) unless noted
Procedure, shortened: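 Luciferase activity in ERR pathway reporter cells served as the agonist readout; exposure lasted 18 h at 37 C, with ONE-Glo detection after 30 min at room temperature.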

[19] = target: Nuclear receptor subfamily 1 group I member 3 (Homo sapiens) (UniProt Q14994); assay: qHTS assay to identify small molecule antagonists of the constitutive androstane receptor (CAR) signaling pathway (AID 1224838); further: nearly all actives have a fitted effect of over 40% in size
Procedure, shortened: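 Inhibition of CITCO-driven (50 nM final) CYP2B6 reporter expression is measured in HepG2 cells stably carrying hCAR. Fifteen compound concentrations are applied for 24 h at 37 C, followed by luciferase luminescence.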
On the % scale 0 is the no-effect control and ±100 the full control effect.

Sequence of Luciferin 4-monooxygenase (Photinus pyralis) (P08659 whole entry, looked up): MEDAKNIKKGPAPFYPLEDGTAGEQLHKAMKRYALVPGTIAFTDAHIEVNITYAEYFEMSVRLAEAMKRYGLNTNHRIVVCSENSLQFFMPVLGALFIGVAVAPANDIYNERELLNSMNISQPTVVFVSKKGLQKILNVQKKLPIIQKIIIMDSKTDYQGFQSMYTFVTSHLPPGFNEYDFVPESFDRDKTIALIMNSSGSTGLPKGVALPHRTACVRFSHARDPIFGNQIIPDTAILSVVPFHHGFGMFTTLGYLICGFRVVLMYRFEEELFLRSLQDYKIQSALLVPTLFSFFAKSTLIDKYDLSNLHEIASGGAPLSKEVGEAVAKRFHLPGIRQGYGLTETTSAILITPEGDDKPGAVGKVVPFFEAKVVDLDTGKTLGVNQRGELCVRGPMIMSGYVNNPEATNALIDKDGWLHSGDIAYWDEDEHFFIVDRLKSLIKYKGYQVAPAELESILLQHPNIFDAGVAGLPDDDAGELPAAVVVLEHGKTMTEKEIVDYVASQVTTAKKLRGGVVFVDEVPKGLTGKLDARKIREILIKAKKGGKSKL
Sequence of Thyrotropin receptor (Homo sapiens) (P16473 whole entry, looked up): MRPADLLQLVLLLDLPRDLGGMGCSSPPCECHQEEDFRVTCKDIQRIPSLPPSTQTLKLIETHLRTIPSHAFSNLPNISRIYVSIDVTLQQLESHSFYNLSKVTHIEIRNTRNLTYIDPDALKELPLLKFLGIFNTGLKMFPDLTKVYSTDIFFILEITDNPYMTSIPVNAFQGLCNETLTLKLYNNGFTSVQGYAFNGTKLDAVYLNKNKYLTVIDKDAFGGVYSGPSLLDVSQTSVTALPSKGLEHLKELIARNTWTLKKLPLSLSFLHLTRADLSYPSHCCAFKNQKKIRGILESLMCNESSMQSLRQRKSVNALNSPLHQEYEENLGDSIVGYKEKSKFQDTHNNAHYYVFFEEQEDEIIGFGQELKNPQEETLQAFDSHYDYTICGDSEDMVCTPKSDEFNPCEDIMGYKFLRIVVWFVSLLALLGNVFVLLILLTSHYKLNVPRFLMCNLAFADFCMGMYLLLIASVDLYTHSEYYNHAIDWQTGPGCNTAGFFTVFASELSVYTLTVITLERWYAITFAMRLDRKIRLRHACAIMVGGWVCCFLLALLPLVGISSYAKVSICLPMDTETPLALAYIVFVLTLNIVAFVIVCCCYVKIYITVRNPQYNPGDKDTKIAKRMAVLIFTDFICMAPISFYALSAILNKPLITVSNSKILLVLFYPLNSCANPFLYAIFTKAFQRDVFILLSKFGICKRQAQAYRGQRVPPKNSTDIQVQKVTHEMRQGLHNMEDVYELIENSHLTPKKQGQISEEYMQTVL
Sequence of Nuclear receptor subfamily 1 group I member 3 (Homo sapiens) (Q14994 whole entry, looked up): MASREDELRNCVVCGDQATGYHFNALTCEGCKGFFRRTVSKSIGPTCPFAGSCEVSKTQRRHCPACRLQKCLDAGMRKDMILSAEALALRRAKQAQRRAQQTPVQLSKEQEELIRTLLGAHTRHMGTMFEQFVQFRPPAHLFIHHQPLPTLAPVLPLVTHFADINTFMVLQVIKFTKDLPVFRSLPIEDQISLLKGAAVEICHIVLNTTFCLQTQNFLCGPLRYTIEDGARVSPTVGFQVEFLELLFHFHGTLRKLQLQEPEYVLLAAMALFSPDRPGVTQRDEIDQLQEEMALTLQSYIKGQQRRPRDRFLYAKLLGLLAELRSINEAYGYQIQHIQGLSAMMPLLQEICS

O=C1CCCCC1C1CCCCC1 (stereo not drawn)
inactive: Potency [1] | Potency [2] | Potency [3] | Potency [4] | Potency [5] | Potency [6] | Potency [7] | outcome [8] | Potency [9] | Potency [10] | Potency [11] | Potency [12] | Potency [13]

CCOc1ccc(NS(=O)(=O)c2ccc(N)cc2)nn1
inactive: Potency [1] | Potency [2] | Potency [3] | Potency [4] | Potency [5] | Potency [6] | Potency [14] | Potency [7] | outcome [8] | Potency [9] | Potency [10] | Potency [12] | Potency [13]

CCOC(=O)c1ccccc1O
inactive: Potency [1] | Potency [2] | Potency [3] | Potency [4] | Potency [5] | Potency [15] | Potency [16] | Potency [6] | Potency [14] | Potency [7] | outcome [8] | Potency [9] | Potency [17] | activity change, positive = activation [18] 1.87% [at 42.5 µM] | Potency [10] | Potency [11] | Potency [12] | Potency [13]

COC(=O)C(C)O (stereo not drawn)
inactive: Potency [1] | Potency [2] | Potency [3] | Potency [4] | Potency [5] | Potency [6] | Potency [14] | Potency [7] | outcome [8] | Potency [9] | Potency [10] | Potency [11] | Potency [12] | Potency [13]

CN(CCCN1c2ccccc2CCc2ccccc21)CC(=O)c1ccc(Cl)cc1
inactive: Potency [1] | Potency [2] | Potency [3] | Potency [4] | Potency [19] | Potency [5] | Potency [6] | Potency [7] | outcome [8] | Potency [9] | Potency [10] | Potency [11] | Potency [12] | Potency [13]

CCOC(=O)NCCC[Si](OCC)(OCC)OCC
inactive: Potency [1] | Potency [2] | Potency [3] | Potency [4] | Potency [19] | Potency [5] | Potency [15] | Potency [16] | Potency [14] | Potency [7] | outcome [8] | Potency [9] | Potency [17] | activity change, positive = activation [18] -9.42% | Potency [10] | Potency [11] | Potency [12] | Potency [13]

CCN(CC)CC1CCCCN1CC(=O)N1c2ccccc2C(=O)Nc2cccnc21 (stereo not drawn)
inactive: Potency [1] | Potency [2] | Potency [3] | Potency [4] | Potency [5] | Potency [15] | Potency [16] | Potency [6] | Potency [14] | Potency [7] | outcome [8] | Potency [9] | Potency [17] | activity change, positive = activation [18] 8.53% [at 42.5 µM] | Potency [10] | Potency [11] | Potency [12] | Potency [13]
